Tests used:
Assay in all cases: cell viability of combination (% of vehicle); higher = less cytotoxic
Conditions in all cases: 1 µM; 72 h; partner dose: 10 nM
HCI01 [1] = test system: HCI01 (cells of a triple-negative basal-like breast cancer xenograft)
Protocol: (§1)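 PDX cells were treated for 72 h with each drug at 1 µM plus carfilzomib (10 nM; 100 nM for WHIM2). Luciferase viability is expressed as percent of vehicle.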

UCD52 [2] = test system: UCD52 (cells of a triple-negative basal-like breast cancer xenograft)
Protocol: as §1

WHIM30 = test system: WHIM30 (cells of a triple-negative basal-like breast cancer xenograft)
Protocol: as §1

HCI01 [3] = test system: HCI01; remark: listed apart in the source
Protocol: (§2)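 PDX cells were treated for 72 h with each drug at 1 µM plus afatinib (10 nM; 1 µM for WHIM30). Luciferase viability is expressed as percent of vehicle.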

UCD52 [4] = test system: UCD52; remark: listed apart in the source
Protocol: as §2

WHIM2 = test system: WHIM2 (cells of a triple-negative basal-like breast cancer xenograft)
Protocol: as §2

In the case of `COc1cc2c(Oc3ccc(NC(=O)C4(C(=O)Nc5ccc(F)cc5)CC4)cc3F)ccnc2cc1OCCCN1CCOCC1` + CC(C)C[C@H](NC(=O)[C@H](CCc1ccccc1)NC(=O)CN1CCOCC1)C(=O)N[C@@H](Cc1ccccc1)C(=O)N[C@@H](CC(C)C)C(=O)[C@@]1(C)CO1 [Carfilzomib], the “cell viability of combination” value (HCI01 [1]) is reported as 75.8, the “cell viability of combination” value (UCD52 [2]) is reported as 32.5 and the “cell viability of combination” value (WHIM30) is reported as 22.4.
For `Cc1c(Cl)cccc1Nc1ccccc1C(=O)O` [Tolfenamic Acid] + CC(C)C[C@H](NC(=O)[C@H](CCc1ccccc1)NC(=O)CN1CCOCC1)C(=O)N[C@@H](Cc1ccccc1)C(=O)N[C@@H](CC(C)C)C(=O)[C@@]1(C)CO1 [Carfilzomib], the “cell viability of combination” value (HCI01 [1]) was 74.7, the “cell viability of combination” value (UCD52 [2]) was 69.7 and the “cell viability of combination” value (WHIM30) was 20.7.
With `CC(C)C1=CC(=C2NNC(=O)N2c2ccc3c(ccn3C)c2)C(=O)C=C1O` [Ganetespib (STA-9090)] + CN(C)C/C=C/C(=O)Nc1cc2c(Nc3ccc(F)c(Cl)c3)ncnc2cc1O[C@H]1CCOC1 [Afatinib] the “cell viability of combination” value (HCI01 [3]) was 49.1, the “cell viability of combination” value (UCD52 [4]) was 30.9 and the “cell viability of combination” value (WHIM2) was 29.1.
For `CNCCCC12CCC(c3ccccc31)c1ccccc12.Cl` [Maprotiline HCl] + CN(C)C/C=C/C(=O)Nc1cc2c(Nc3ccc(F)c(Cl)c3)ncnc2cc1O[C@H]1CCOC1 [Afatinib], the “cell viability of combination” value (HCI01 [3]) was 55.1, the “cell viability of combination” value (UCD52 [4]) was 61.4 and the “cell viability of combination” value (WHIM2) was 46.
For `CC(CCC(=O)O)C1CCC2C3CCC4CC(O)CCC4(C)C3CCC12C` (stereo not drawn) [Lithocholic Acid] + CC(C)C[C@H](NC(=O)[C@H](CCc1ccccc1)NC(=O)CN1CCOCC1)C(=O)N[C@@H](Cc1ccccc1)C(=O)N[C@@H](CC(C)C)C(=O)[C@@]1(C)CO1 [Carfilzomib], the “cell viability of combination” value (HCI01 [1]) was 67.4, the “cell viability of combination” value (UCD52 [2]) was 60.5 and the “cell viability of combination” value (WHIM30) was 21.6.
For `Clc1ccc(C(Cn2ccnc2)OCc2ccc(Sc3ccccc3)cc2)c(Cl)c1.O=[N+]([O-])O` (stereo not drawn) [Fenticonazole Nitrate] + CC(C)C[C@H](NC(=O)[C@H](CCc1ccccc1)NC(=O)CN1CCOCC1)C(=O)N[C@@H](Cc1ccccc1)C(=O)N[C@@H](CC(C)C)C(=O)[C@@]1(C)CO1 [Carfilzomib], the “cell viability of combination” value (HCI01 [1]) was 83.9, the “cell viability of combination” value (UCD52 [2]) was 65.2 and the “cell viability of combination” value (WHIM30) was 21.1.
`CNCCC(Oc1cccc2ccccc12)c1cccs1.Cl` (stereo not drawn) [Duloxetine HCl] + CC(C)C[C@H](NC(=O)[C@H](CCc1ccccc1)NC(=O)CN1CCOCC1)C(=O)N[C@@H](Cc1ccccc1)C(=O)N[C@@H](CC(C)C)C(=O)[C@@]1(C)CO1 [Carfilzomib] was tested, and the “cell viability of combination” value (HCI01 [1]) was 81.6, the “cell viability of combination” value (UCD52 [2]) was 62.4 and the “cell viability of combination” value (WHIM30) was 16.1.
With `O=C(c1ccc(F)c(F)c1Nc1ccc(I)cc1F)N1CC(O)(C2CCCCN2)C1` (stereo not drawn) [Cobimetinib] + CC(C)C[C@H](NC(=O)[C@H](CCc1ccccc1)NC(=O)CN1CCOCC1)C(=O)N[C@@H](Cc1ccccc1)C(=O)N[C@@H](CC(C)C)C(=O)[C@@]1(C)CO1 [Carfilzomib] the “cell viability of combination” value (HCI01 [1]) was 65.6, the “cell viability of combination” value (UCD52 [2]) was 44.7 and the “cell viability of combination” value (WHIM30) was 24.7.
In the case of `COCCn1c2c([n+](Cc3cnccn3)c1C)C(=O)c1ccccc1C2=O.[Br-]` + CC(C)C[C@H](NC(=O)[C@H](CCc1ccccc1)NC(=O)CN1CCOCC1)C(=O)N[C@@H](Cc1ccccc1)C(=O)N[C@@H](CC(C)C)C(=O)[C@@]1(C)CO1 [Carfilzomib], the “cell viability of combination” value (HCI01 [1]) is reported as 25.5, the “cell viability of combination” value (UCD52 [2]) is reported as 17.4 and the “cell viability of combination” value (WHIM30) is reported as 6.3.
With `Cc1nc(NC(=O)N2CCCC2C(N)=O)sc1-c1ccnc(C(C)(C)C(F)(F)F)c1` (stereo not drawn) + CC(C)C[C@H](NC(=O)[C@H](CCc1ccccc1)NC(=O)CN1CCOCC1)C(=O)N[C@@H](Cc1ccccc1)C(=O)N[C@@H](CC(C)C)C(=O)[C@@]1(C)CO1 [Carfilzomib] the “cell viability of combination” value (HCI01 [1]) was 62.6, the “cell viability of combination” value (UCD52 [2]) was 42.3 and the “cell viability of combination” value (WHIM30) was 20.
`CCC(NC(=O)C(C)NC)C(=O)N1CC(O)CC1Cc1c(-c2[nH]c3cc(F)ccc3c2CC2CC(O)CN2C(=O)C(CC)NC(=O)C(C)NC)[nH]c2cc(F)ccc12` (stereo not drawn) + CC(C)C[C@H](NC(=O)[C@H](CCc1ccccc1)NC(=O)CN1CCOCC1)C(=O)N[C@@H](Cc1ccccc1)C(=O)N[C@@H](CC(C)C)C(=O)[C@@]1(C)CO1 [Carfilzomib] was tested, and the “cell viability of combination” value (HCI01 [1]) was 61.9, the “cell viability of combination” value (UCD52 [2]) was 43 and the “cell viability of combination” value (WHIM30) was 11.4.
With `COCCOC(=O)C1=C(C)NC(C)=C(C(=O)OCC=Cc2ccccc2)C1c1cccc([N+](=O)[O-])c1` (stereo not drawn) [Cilnidipine] + CC(C)C[C@H](NC(=O)[C@H](CCc1ccccc1)NC(=O)CN1CCOCC1)C(=O)N[C@@H](Cc1ccccc1)C(=O)N[C@@H](CC(C)C)C(=O)[C@@]1(C)CO1 [Carfilzomib] the “cell viability of combination” value (HCI01 [1]) was 104, the “cell viability of combination” value (UCD52 [2]) was 63.2 and the “cell viability of combination” value (WHIM30) was 19.2.
For `CNCCC(Oc1ccc(C(F)(F)F)cc1)c1ccccc1.Cl` (stereo not drawn) [Fluoxetine HCl] + CC(C)C[C@H](NC(=O)[C@H](CCc1ccccc1)NC(=O)CN1CCOCC1)C(=O)N[C@@H](Cc1ccccc1)C(=O)N[C@@H](CC(C)C)C(=O)[C@@]1(C)CO1 [Carfilzomib], the “cell viability of combination” value (HCI01 [1]) was 72.4, the “cell viability of combination” value (UCD52 [2]) was 52.6 and the “cell viability of combination” value (WHIM30) was 16.3.
`CCCCc1oc2ccc(NS(C)(=O)=O)cc2c1C(=O)c1ccc(OCCCN(CCCC)CCCC)cc1` [Dronedarone] + CC(C)C[C@H](NC(=O)[C@H](CCc1ccccc1)NC(=O)CN1CCOCC1)C(=O)N[C@@H](Cc1ccccc1)C(=O)N[C@@H](CC(C)C)C(=O)[C@@]1(C)CO1 [Carfilzomib] was tested, and the “cell viability of combination” value (HCI01 [1]) was 76.1, the “cell viability of combination” value (UCD52 [2]) was 59.3 and the “cell viability of combination” value (WHIM30) was 19.
For `CCCCCOc1ccc(-c2ccc(-c3ccc(C(=O)N[C@H]4C[C@@H](O)[C@@H](O)NC(=O)[C@@H]5[C@@H](O)[C@@H](C)CN5C(=O)[C@H]([C@@H](C)O)NC(=O)[C@H]([C@H](O)[C@@H](O)c5ccc(O)cc5)NC(=O)[C@@H]5C[C@@H](O)CN5C(=O)[C@H]([C@@H](C)O)NC4=O)cc3)cc2)cc1` [Anidulafungin] + CC(C)C[C@H](NC(=O)[C@H](CCc1ccccc1)NC(=O)CN1CCOCC1)C(=O)N[C@@H](Cc1ccccc1)C(=O)N[C@@H](CC(C)C)C(=O)[C@@]1(C)CO1 [Carfilzomib], the “cell viability of combination” value (HCI01 [1]) was 73.7, the “cell viability of combination” value (UCD52 [2]) was 60 and the “cell viability of combination” value (WHIM30) was 16.7.
For `COc1cc2nccc(Oc3ccc(NC(=O)C4(C(=O)Nc5ccc(F)cc5)CC4)cc3)c2cc1OC.O=C(O)CC(O)C(=O)O` [Cabozantinib malate (XL184)] + CN(C)C/C=C/C(=O)Nc1cc2c(Nc3ccc(F)c(Cl)c3)ncnc2cc1O[C@H]1CCOC1 [Afatinib], the “cell viability of combination” value (HCI01 [3]) was 50.8, the “cell viability of combination” value (UCD52 [4]) was 64.7 and the “cell viability of combination” value (WHIM2) was 43.2.
For `COc1ccc(CN2CCN(C(c3ccc(F)cc3)c3ccc(F)cc3)CC2)c(OC)c1OC.Cl.Cl` [Lomerizine HCl] + CC(C)C[C@H](NC(=O)[C@H](CCc1ccccc1)NC(=O)CN1CCOCC1)C(=O)N[C@@H](Cc1ccccc1)C(=O)N[C@@H](CC(C)C)C(=O)[C@@]1(C)CO1 [Carfilzomib], the “cell viability of combination” value (HCI01 [1]) was 91.1, the “cell viability of combination” value (UCD52 [2]) was 57.7 and the “cell viability of combination” value (WHIM30) was 15.6.
`C#Cc1cccc(Nc2ncnc3cc(OCCOC)c(OCCOC)cc23)c1.Cl` [Erlotinib Hydrochloride] + CC(C)C[C@H](NC(=O)[C@H](CCc1ccccc1)NC(=O)CN1CCOCC1)C(=O)N[C@@H](Cc1ccccc1)C(=O)N[C@@H](CC(C)C)C(=O)[C@@]1(C)CO1 [Carfilzomib] was tested, and the “cell viability of combination” value (HCI01 [1]) was 62.6, the “cell viability of combination” value (UCD52 [2]) was 57.4 and the “cell viability of combination” value (WHIM30) was 26.3.
With `O=C(NN=Cc1ccc([N+](=O)[O-])o1)c1ccc(O)cc1` [Nifuroxazide] + CN(C)C/C=C/C(=O)Nc1cc2c(Nc3ccc(F)c(Cl)c3)ncnc2cc1O[C@H]1CCOC1 [Afatinib] the “cell viability of combination” value (HCI01 [3]) was 50.8 and the “cell viability of combination” value (WHIM2) was 48.8.
With `CC1CC(=O)NN=C1c1ccc(NN=C(C#N)C#N)cc1` (stereo not drawn) [Levosimendan] + CN(C)C/C=C/C(=O)Nc1cc2c(Nc3ccc(F)c(Cl)c3)ncnc2cc1O[C@H]1CCOC1 [Afatinib] the “cell viability of combination” value (HCI01 [3]) was 52.7 and the “cell viability of combination” value (WHIM2) was 51.2.
With `CCCCCOc1ccc(-c2ccc(-c3ccc(C(=O)N[C@H]4C[C@@H](O)[C@@H](O)NC(=O)[C@@H]5[C@@H](O)[C@@H](C)CN5C(=O)[C@H]([C@@H](C)O)NC(=O)[C@H]([C@H](O)[C@@H](O)c5ccc(O)cc5)NC(=O)[C@@H]5C[C@@H](O)CN5C(=O)[C@H]([C@@H](C)O)NC4=O)cc3)cc2)cc1` [Anidulafungin] + CN(C)C/C=C/C(=O)Nc1cc2c(Nc3ccc(F)c(Cl)c3)ncnc2cc1O[C@H]1CCOC1 [Afatinib] the “cell viability of combination” value (HCI01 [3]) was 55.5 and the “cell viability of combination” value (WHIM2) was 43.
`CC(C)c1nc(N(C)S(C)(=O)=O)nc(-c2ccc(F)cc2)c1C=CC(O)CC(O)CC(=O)[O-].CC(C)c1nc(N(C)S(C)(=O)=O)nc(-c2ccc(F)cc2)c1C=CC(O)CC(O)CC(=O)[O-].[Ca+2]` (stereo not drawn) [Rosuvastatin Calcium] + CN(C)C/C=C/C(=O)Nc1cc2c(Nc3ccc(F)c(Cl)c3)ncnc2cc1O[C@H]1CCOC1 [Afatinib] was tested, and the “cell viability of combination” value (HCI01 [3]) was 51.4 and the “cell viability of combination” value (WHIM2) was 44.2.
`COC(=O)c1ccc2c(c1)NC(=O)C2=C(Nc1ccc(N(C)C(=O)CN2CCN(C)CC2)cc1)c1ccccc1` [Nintedanib (BIBF 1120)] + CN(C)C/C=C/C(=O)Nc1cc2c(Nc3ccc(F)c(Cl)c3)ncnc2cc1O[C@H]1CCOC1 [Afatinib] was tested, and the “cell viability of combination” value (HCI01 [3]) was 45 and the “cell viability of combination” value (WHIM2) was 22.5.
For `Clc1ccc(COC(Cn2ccnc2)c2ccc(Cl)cc2Cl)c(Cl)c1.O=[N+]([O-])O` (stereo not drawn) [Miconazole Nitrate] + CN(C)C/C=C/C(=O)Nc1cc2c(Nc3ccc(F)c(Cl)c3)ncnc2cc1O[C@H]1CCOC1 [Afatinib], the “cell viability of combination” value (HCI01 [3]) was 63.9 and the “cell viability of combination” value (WHIM2) was 52.2.
`Nc1ccc2cc3ccc([NH3+])cc3nc2c1.Nc1ccc2cc3ccc([NH3+])cc3nc2c1.O=S(=O)([O-])[O-]` [Proflavine Hemisulfate] + CN(C)C/C=C/C(=O)Nc1cc2c(Nc3ccc(F)c(Cl)c3)ncnc2cc1O[C@H]1CCOC1 [Afatinib] was tested, and the “cell viability of combination” value (HCI01 [3]) was 59.6 and the “cell viability of combination” value (WHIM2) was 29.5.

From the supplement of paper PMC6992640
